# Measured values published in PMC5540273 (PLoS ONE, 2017).
# Values joined by “and” are separate entries in the source; they are usually repeats but may differ in a detail not shown here. Identical values can stand only once. Like-named read-outs stand apart in the source and are kept apart here.
# Assays:
# Conditions in all cases: n = 1
# YES = system: T1, YES
# T1 construct: gene YES1
# YSK1 = system: T2, YSK1
# T2 construct: gene STK25
# YSK4 = system: T3, YSK4
# T3 construct: gene MAP3K19
# ZAK = system: ZAK
# ZAP70 = system: ZAP70
# p38-delta = system: p38-delta
# p38-gamma = system: T4, p38-gamma
# T4 construct: gene MAPK12
# p38-alpha = system: T5, p38-alpha
# T5 construct: gene MAPK14
# p38-beta = system: T6, p38-beta
# T6 construct: gene MAPK11
# [1] = concentration: 1 μM,replicates: in singlicate, 1 µM
# [2] = concentration: 1 μM, replicates: in singlicate
# 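Also: KINOMEscan kinase panel screen.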
smiles,measurement,setting,value
CSc1nn2c(=O)cc(N3CCOCC3)nc2n1Cc1cccc(C(F)(F)F)c1C [GSK2363608],%Inh,YES; [1],19% and 22%
same,%Inh,YSK1; [1],1% and 0%
same,%Inh,YSK4; [1],40% and 30%
same,%Inh,ZAK; [1],10% and 0%
same,%Inh,ZAP70; [1],32% and 0%
same,%Inh,p38-delta; [1],55% and 34%
same,%Inh,p38-gamma; [1],7% and 0%
COc1ccccc1CNC(=O)c1cc(C(=O)c2ccccc2C)c[nH]1 [GSK364507],%Inh,p38-alpha; 1 µM,93.3%
Fc1cc(Cl)ccc1Nc1ccnc2cc(I)ccc12 [GW551191],%Inh,YES; [2],15%
same,%Inh,YSK1; [2],0%
same,%Inh,YSK4; [2],49%
same,%Inh,ZAK; [2],20%
same,%Inh,ZAP70; [2],0%
same,%Inh,p38-alpha; [2],30%
same,%Inh,p38-beta; [2],0%
same,%Inh,p38-delta; [2],41%
same,%Inh,p38-gamma; [2],1%
COC(=O)c1c(-c2ccccc2)c2cc(OC)ccc2c(=O)n1Cc1ccccc1,%Inh,YES; [2],0%
same,%Inh,YSK1; [2],1%
same,%Inh,YSK4; [2],0%
same,%Inh,ZAK; [2],20%
same,%Inh,ZAP70; [2],0%
same,%Inh,p38-alpha; [2],36%
same,%Inh,p38-beta; [2],7%
same,%Inh,p38-delta; [2],42%
same,%Inh,p38-gamma; [2],0%
NC(=O)c1nnc2ccccc2c1N,%Inh,YES; [2],0%
same,%Inh,YSK1; [2],2%
same,%Inh,YSK4; [2],88%
same,%Inh,ZAK; [2],0%
same,%Inh,ZAP70; [2],0%
same,%Inh,p38-alpha; [2],71%
same,%Inh,p38-beta; [2],0%
same,%Inh,p38-delta; [2],0%
same,%Inh,p38-gamma; [2],43%
Cn1ccc2ncnc(Oc3ccc(NC(=O)Nc4ccccc4)cc3)c21,%Inh,YES; [2],0%
same,%Inh,YSK1; [2],0%
same,%Inh,YSK4; [2],93.1%
same,%Inh,ZAK; [2],0%
same,%Inh,ZAP70; [2],0%
same,%Inh,p38-alpha; [2],0%
same,%Inh,p38-beta; [2],0%
same,%Inh,p38-delta; [2],6%
same,%Inh,p38-gamma; [2],0%
O=C1NC(=O)C(N2CCc3ccccc32)=C1c1ccccc1Cl [SB-373598],%Inh,YES; [2],10%
same,%Inh,YSK1; [2],0%
same,%Inh,YSK4; [2],0%
same,%Inh,ZAK; [2],17%
same,%Inh,ZAP70; [2],0%
same,%Inh,p38-alpha; [2],0%
same,%Inh,p38-beta; [2],35%
same,%Inh,p38-delta; [2],6%
same,%Inh,p38-gamma; [2],18%
CN1C(=O)C(Nc2ccc(Cl)c(C(=O)O)c2)=C(c2ccc(Cl)cc2)C1=O [SB-404290],%Inh,YES; [2],6%
same,%Inh,YSK1; [2],0%
same,%Inh,YSK4; [2],4%
same,%Inh,ZAK; [2],0%
same,%Inh,ZAP70; [2],1%
same,%Inh,p38-alpha; [2],5%
same,%Inh,p38-beta; [2],2%
same,%Inh,p38-delta; [2],0%
same,%Inh,p38-gamma; [2],27%
CS(=O)(=O)c1ccc(-c2nc3n(c2-c2ccncc2)CCC3)cc1 [SKF-105942],%Inh,YES; [2],33%
same,%Inh,YSK1; [2],5%
same,%Inh,YSK4; [2],1%
same,%Inh,ZAK; [2],0%
same,%Inh,ZAP70; [2],0%
same,%Inh,p38-alpha; [2],0%
same,%Inh,p38-beta; [2],0%
same,%Inh,p38-delta; [2],31%
same,%Inh,p38-gamma; [2],14%
Cc1cc(-c2ccc3c(c2)CC[C@@H](N[C@@H](C)c2ccccc2)C3)cnc1N.Cl [GW412617],%Inh,YES; [2],4%
same,%Inh,YSK1; [2],0%
same,%Inh,YSK4; [2],100%
same,%Inh,ZAK; [2],1%
same,%Inh,ZAP70; [2],0%
same,%Inh,p38-alpha; [2],0%
same,%Inh,p38-beta; [2],0%
same,%Inh,p38-delta; [2],25%
same,%Inh,p38-gamma; [2],0%
Cc1ccc(NC(=O)Nc2cccc(C(F)(F)F)c2)cc1 [GSK955403],%Inh,YES; 1 µM,10%
same,%Inh,YSK1; 1 µM,0%
same,%Inh,YSK4; 1 µM,0%
same,%Inh,ZAK; 1 µM,39%
same,%Inh,ZAP70; 1 µM,0%
same,%Inh,p38-alpha; 1 µM,10%
same,%Inh,p38-beta; 1 µM,57%
same,%Inh,p38-delta; 1 µM,0%
same,%Inh,p38-gamma; 1 µM,46%
